# JMJD2E inh = inhibitors of human JMJD2E histone demethylase; JMJD2E catalytic domain, FDH-coupled NADH fluorescence (FDH is formaldehyde dehydrogenase); Potency, µM (doses to about 57.1 µM), for inactives: at the highest dose activity change, negative = inhibition, hits mostly inhibitors; actives 1.6% (n = 230,000); active = well fitted inhibition curve with a large enough effect, not every such curve was filed as active; inconclusive = small, poorly fitted or top-dose-only effect, or another doubt; inactive = no such curve, though single readings can be large or run the other way;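 also: potency is read from the fitted curve at half-maximal effect; 0% = wells with enzyme and -100% = buffer wells without enzyme; nearly all actives have a fitted effect of over 50% in size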
# Target sequence (B2RXH2 1-337 limits assumed): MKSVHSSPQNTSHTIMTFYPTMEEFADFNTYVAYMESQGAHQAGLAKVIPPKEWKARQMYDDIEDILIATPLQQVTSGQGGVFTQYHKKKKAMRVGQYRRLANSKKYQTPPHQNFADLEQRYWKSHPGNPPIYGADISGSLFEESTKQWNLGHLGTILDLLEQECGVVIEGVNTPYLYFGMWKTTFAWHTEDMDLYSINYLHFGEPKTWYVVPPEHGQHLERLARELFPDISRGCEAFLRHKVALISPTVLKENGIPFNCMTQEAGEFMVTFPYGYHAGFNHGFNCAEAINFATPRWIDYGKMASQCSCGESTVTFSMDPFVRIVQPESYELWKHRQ
# FBPA coupling cs = inhibits coupling enzyme system, counter-screen for aldolase hits | actives 0.67% (n = 290,000) | coupling enzyme system counterscreen, AmpLite Red fluorescence | AID 2472 | activity change, negative = inhibition, % at 58.2 µM, hits read low; in the data active = activity change below about -30%; also: % is scaled to controls: 0 for no effect and ±100 for the full control effect
#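 Coupling enzymes only (glyceraldehyde-3-phosphate) + compound, at 57.5 uM final, 10 min RT; add substrate/coupling/AmpLite Red mix, 20 min RT; fluorescence ex 525/em 598 nm. Actives flag coupling-system interference.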
# VDR inh = vitamin D3 receptor (human) inhibition; P11473; VDR-SRC2-3 peptide fluorescence polarization, 2 h; Potency, µM, for the others: max response, negative = inhibition, usual class: inhibitors; actives 0.93% (n = 400,000); AID 504847; also: potency is read from the fitted curve at half-maximal effect; % is scaled to controls: 0 for no effect and ±100 for the full control effect
#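 The screen uses fluorescence polarization to detect compounds that interfere with recruitment of the SRC2-3 coactivator peptide to VDR; plates are read after 2 h at room temperature.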
# HTT aggregate = reduces HttQ103-GFP aggregates in PC12 cells | PC12 HttQ103-GFP aggregates, Acumen cytometry, 40 h | Potency, µM (top dose mostly 46.1 µM), for the others: at the highest dose activity change, negative = inhibition, most hits filed as inhibitors | actives 1.1% (n = 220,000) | AID 1688; also: potency is read from the fitted curve at half-maximal effect; % is scaled to controls: 0 for no effect and ±100 for the full control effect; nearly all actives have a fitted effect of over 60% in size
#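 Aggregate formation scored by laser-scanning cytometer (488 excitation, 500–530 emission) in lysed PC12 cells expressing Q103-GFP after 100 nM tebufenozide induction; library tested in dose series, with ATPLite reagent added in the multiplex.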
# RGS12 GoLoco inh = blocks human Gai1 binding to RGS12 GoLoco peptide, red readout; Potency, µM (highest dose often 61.6 µM), inactives show at the highest dose activity, negative = inhibition, actives largely listed as inhibitors; actives 0.44% (n = 230,000); Gai1:RGS12 GoLoco peptide FP, rhodamine, 10 min; P63096; active = well fitted inhibition curve with a large enough effect, not every such curve was filed as active; inactive = no such curve, though single readings can be large or run the other way; also: potency is read from the fitted curve at half-maximal effect; % is scaled to controls: 0 for no effect and ±100 for the full control effect; nearly all actives have a fitted effect of over 30% in size
# Target sequence (P63096 whole entry, looked up): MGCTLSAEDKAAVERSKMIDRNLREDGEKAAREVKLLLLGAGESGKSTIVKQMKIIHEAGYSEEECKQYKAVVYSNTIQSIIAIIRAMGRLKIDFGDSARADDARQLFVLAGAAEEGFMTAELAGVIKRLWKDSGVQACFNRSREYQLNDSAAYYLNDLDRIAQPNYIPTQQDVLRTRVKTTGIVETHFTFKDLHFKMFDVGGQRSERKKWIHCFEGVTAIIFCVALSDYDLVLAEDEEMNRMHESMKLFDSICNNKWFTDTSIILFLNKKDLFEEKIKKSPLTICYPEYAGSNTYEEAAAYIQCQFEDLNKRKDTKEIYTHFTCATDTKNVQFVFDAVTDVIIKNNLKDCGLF
# HTT cytoprotect = cytoprotection in Huntington HTT-Q103 PC12 cell model. PC12 HTT-Q103 induced, cytoprotection, ATP luminescence, 40 h. Potency, µM (doses to about 56.4 µM), for the others: cytoprotection (ATP increase), most hits filed as activators. actives 0.14% (n = 230,000); also: potency is read from the fitted curve at half-maximal effect; % of control where 0% means no effect; nearly all actives have a fitted effect of over 45% in size
#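 Rat PC12, Q103 Htt exon1-GFP fusion, ecdysone promoter; tebufenozide inducer 100 nM final; compound titration; qHTS, 1500 cells/well; ATPlite luminescent read.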
# An asterisk follows results filed as active; ? = inconclusive; nt = no result given; ! = not active in a repeat; [ ] = remark or other dose. The list is not random: actives were taken first. Their share in the collection is about 2.3%. Unless noted, calls follow the shape of the dose curve; as a rule, active = well fitted curve in the direction sought with a large enough effect; inconclusive = small, poorly fitted or top-dose-only effect, or another doubt; inactive = no such curve, though single readings can be large; an effect the other way counts as inactive or inconclusive.
SMILES,JMJD2E inh,FBPA coupling cs,VDR inh,HTT aggregate,RGS12 GoLoco inh,HTT cytoprotect
COc1ccc(/C=C2/C(=O)N(c3ccccc3)N=C2C)cc1OC,nt,0.6,-0.5%,nt,nt,nt
O=C(Nc1ccc(F)cc1)Nc1ccc(N2CCCC2)c(S(=O)(=O)Nc2ccccc2Cl)c1,22.4µM*,-1.1,-2.3%,?,1.1%,-31.3%[10 µM]
COc1ccc2nc(N3CCC(C)CC3)c(C#N)cc2c1,?,-25.4,7.0%,?,6.8%,14.1%[10 µM]
CCc1ccc2[nH]c(=O)c(C3C(C#N)=C(N)Oc4c3ccc3cccnc43)cc2c1 (centres undefined),?,-1.3,-8.8%,?,12.3%,-46.3%
CN(C1=C(NC(=O)c2ccc(Cl)cc2)C(=O)c2ccccc2C1=O)c1ccccc1,2.6%,-54.6*,-13.9%,?,nt,-72.6%[10 µM]
Cc1cccc(Cn2c(=O)n(CCc3ccccc3)c(=O)c3sc4ccccc4c32)c1,nt,nt,-1.0%,nt,nt,nt
CC(C)Cn1c([N+](=O)[O-])nc2c1c(=O)[nH]c(=O)n2C,?,-30.7*,-18.1%,-14.0%[9.22 µM],3.5%,-13.3%[10 µM]
CCOCC(=O)Nc1nnc(COc2ccc(Cl)cc2)s1,0.5%,4.6,79.4µM*,10.3%,-2.5%,-35.1%
CC[C@H](C)[C@H](NC(=O)CNC(=O)[C@H](CCCNC(=N)N)NC(=O)CNC(=O)[C@@H](NC(=O)[C@H](Cc1ccc(O)cc1)NC(=O)[C@H](Cc1c[nH]c2ccccc12)NC(=O)[C@H](C)NC(=O)[C@@H]1CCCN1C(=O)[C@H](CC(N)=O)NC(=O)[C@@H](NC(=O)[C@H](CC(=O)O)NC(=O)[C@@H]1CCCN1C(=O)[C@@H](N)[C@@H](C)O)[C@@H](C)CC)[C@@H](C)O)C(=O)N[C@@H](CCCNC(=N)N)C(=O)N1CCC[C@H]1C(=O)N[C@H](C(=O)NCC(=O)N[C@@H](CCCNC(=N)N)C(=O)N[C@@H](Cc1ccccc1)C(N)=O)C(C)C,nt,-0.4,0.9%,nt,nt,nt
O=C(Nc1ccc([N+](=O)[O-])cc1)Nc1ccc(OC(F)F)c(Cl)c1,-3.9%,-0.3,-2.6%,11.2µM*,-3.3%,nt
COc1ccc(Nc2ccccc2N)cc1,10µM*,-0.1,-29.9%,12.6µM*,142.5%,-40.1%
COc1ccc2c(c1)C(=O)[C@@H](OC(=O)Nc1cc(OC)c(OC)c(OC)c1)[C@H](c1ccc(OC)c(Br)c1)O2,-11.7%,-1.8,-0.8%,nt,4.3%,-48.7%
Cc1cccc(C(=O)N2CCc3cc(CNC(=O)CCc4ccccc4)ccc32)c1,nt,nt,17.3%,nt,nt,nt
Cc1ccc(S(=O)(=O)/N=C2\C(=O)c3ccccc3C([O-])=C2n2cc[n+](CCC(C)C)c2)cc1,-2.1%,-52.0*,-2.8%,?,6.5%,-92.7%
CCN1/C(=C/c2ccc3cccc(C)c3[n+]2CC)Sc2ccccc21,0.1%,5.3,-2.5%,1.12µM*,-3.2%,-156.7%
CN1CCSc2ccc(C(=O)Nc3cccc(F)c3)cc21,?,-11.7,-10.5%,7.8%[9.22 µM],-3.5%,0.9%[10 µM]
CN1CCc2cccc3c2[C@@H]1Cc1ccc(O)c(O)c1-3,31.6µM*,-7.3,31.6µM*!,?,6.5%,27.4%[1.9 µM]
S=C(Nc1cccc(Cl)c1Cl)Nn1cnnc1,-2.7%,7.9,79.4µM*,9.1%,-1.1%,-9.1%[10 µM]
COC(=O)[C@@H]1C[C@H]1[C@@H](NC(=O)OCc1ccccc1)c1ccccc1,nt,nt,nt,nt,nt,5.1%
O=C1NC(c2ccccn2)Nc2sc3c(c21)CCC3 (centres undefined),?,-15.5,-8.2%,-11.6%,1.9%,-24.3%
O=S(=O)(c1ccccc1)c1nc(-c2cccs2)oc1SCc1ccccc1Cl,nt,nt,4.1%,nt,nt,nt
O=C(Nc1cccnc1)c1ccccc1O,?,0.5,1.8%,-10.8%,-4.7%,-23.3%
CCOC(=O)CSc1nc2cc(C(=O)N3CCC(C(N)=O)CC3)ccc2c(=O)n1-c1ccccc1,0.8%,2.1,-3.2%,2.82µM*,-52.6%,-16.7%
CCC(C)Nc1nc2c(c(=O)[nH]c(=O)n2C)n1CCC(C)C (centres undefined),-7.4%,-0.6,-2.1%,-26.8%,5.3%,-22.3%[10 µM]
COc1ccccc1C(=O)Nc1c(C(=O)N2CCN(c3ccccc3F)CC2)oc2ccccc12,nt,nt,0.5%,nt,nt,nt
SMILES,JMJD2E inh,FBPA coupling cs,VDR inh,HTT aggregate,RGS12 GoLoco inh,HTT cytoprotect
Nc1cc2nsnc2cc1Br,20.9%,-31.8*,?,3.1%,4.6%,6.3%
Cn1c(=O)[nH]c(=O)c2c1nc([N+](=O)[O-])n2Cc1ccccc1,?,-45.4*,?,?,8.3%,-96.6%[10 µM]
COc1ccc(/C=C/C(=O)c2ccc(OC)cc2OC)cc1,-15.5%,-0.8,?,12.0%,0.7%,?
O=C(c1ccco1)N1CCN(Cc2cccc3ccccc23)CC1,nt,-1.0,1.5%,nt,nt,nt
CCCc1ccc(S(=O)(=O)NCCc2ccncc2)cc1,2.1%,3.3,5.4%,?,3.2%,-4.6%
FC(F)(F)c1ccccc1-c1nccc(-n2ccnc2)n1,nt,-7.2,44.7µM*,nt,-24.9%,-70.0%
O=C(CCl)Nc1cccc(-c2cnc3ccccc3n2)c1,-8.4%,0.9,-21.6%,25.1µM*,5.0%,-68.9%
CCOC(=O)c1scc(-c2ccc(C)cc2)c1S(=O)(=O)N1CCN(c2ccccc2F)CC1,nt,nt,-1.8%,nt,nt,nt
O=[N+]([O-])C1=CC=C2C(=NC3(CCCCC3)N2O)C1=NC1CCCCC1,1.7%,-20.7,8.8%,5.7%,26.8%,-39.9%
O=C(CCl)Nc1cccn2ncnc12,?,-0.4,1.5%,20µM*,-12.0%,-73.1%
O=C1NC(=S)N/C1=C/c1cccc([N+](=O)[O-])c1,-3.3%,-0.8,-4.1%,10.3%,4.1%,-5.4%
CCCCCCCCCCCCCCOc1ccc(C(=O)O)o1,nt,8.7,11.2µM*,nt,nt,nt
Cc1c(Cc2ccccc2)c(=O)oc2c(CN(C)C)c(O)c(Cl)cc12,?,-0.3,-3.7%,-4.9%,-2.7%,6.0%[10 µM]
COc1ccc(NC(=O)C2CC(=O)N(Cc3ccco3)C2)cc1Cl (centres undefined),nt,nt,-12.3%,nt,nt,nt
CN(C)c1ccc2c(O)cc(=O)n(C)c2c1,?,-36.8*,31.6µM*,6.0%,7.6%,4.7%
COc1ccc(NC(=O)Cn2ncc3c4ccccc4n(Cc4ccccc4)c3c2=O)cc1OC,nt,nt,10.7%,nt,nt,nt
Cc1cccc(N(CC(=O)Nc2ccc(Br)cc2)S(C)(=O)=O)c1C,nt,nt,9.8%,nt,nt,nt
Cc1nc([N+](=O)[O-])c(Br)n1CC(=O)c1ccc(F)cc1,-0.6%,1.5,6.0%,28.2µM*,0.8%,-248.4%
O=S(=O)(Nc1cccc(-c2ccc(N3CCCCC3)nn2)c1)c1ccc(Cl)s1,nt,nt,10.3%,nt,nt,nt
CC(C(=O)O)c1ccc2c(c1)[nH]c1ccc(Cl)cc12 (centres undefined),-7.1%,8.3,?,30.8%,8.1%,0.355µM*
O=C(O)c1ccc(/C=C/c2ccc3cccc(O)c3n2)cc1,8.91µM*,-22.6,3.6%,-9.8%,6.0%,?
O=C1CN=C(Nc2ccccc2Cl)N1c1ccccc1,2.2%,nt,1.0%,2.82µM*,-38.6%,-83.1%[10 µM]
Cc1ccc(S(=O)(=O)/N=C2/C=C(Sc3ncn[nH]3)C(=O)c3ccccc32)cc1,3.98µM*,-54.9*,10µM*,3.16µM*,-31.4%,-81.2%[10 µM]
CC1OC(Oc2c(-c3cc(O)c(O)c(O)c3)oc3cc(O)cc(O)c3c2=O)C(O)C(O)C1O (centres undefined),3.3%,-46.9*,-9.4%,7.2%[9.22 µM],12.2%,-2.6%[10 µM]

# Assay outcomes as filed in PubChem.
